# Data reported in PubChem BioAssay AID504832 (National Center for Advancing Translational Sciences (NCATS), 2011).
# Hit rate of the full screen: of about 310,000 compounds, about 18,000 (5.8%) were called active. Inconclusive results (about 22%) are left out. This is one part of a sample in which actives are shown more often than they occur. Unmarked numbers belong to inactive results. Calls come from the whole dose curve; as a rule, active = well fitted inhibition curve with a large enough effect; inconclusive = small, poorly fitted or top-dose-only effect, or another doubt; inactive = no such curve, though single readings can be large or run the other way.
# Test: Primary qHTS for delayed death inhibitors of the malarial parasite plastid, 48 hour incubation
# Details: P. falciparum luciferase growth in erythrocytes; series mostly up to 28.7 µM; activity change, negative = inhibition: at the top concentration
# Outline: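 Erythrocytes infected with P. falciparum carrying an integrated firefly luciferase reporter (2% hematocrit, 0.1% parasitemia final) were exposed to compounds in RPMI 1640 with 0.5% Albumax at 37 C, 5% CO2. Growth inhibition was scored as reduced luminescence.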
# % is set by controls: 0 for no effect and ±100 for the full control effect; potency is the fitted concentration of half-maximal effect.
SMILES,Potency,"activity change, negative = inhibition"
O=C(Nc1cccc(S(=O)(=O)N2CCCCC2)c1)c1ccc2c(c1)OCO2,,11.6%
CCOc1ccc(CN2CCNC(=O)C2CC(=O)NCCCC2CCCC2)cc1 (configuration not stated),,13.3%
Cc1c(Cl)cccc1NC(=O)CCC(=O)N/N=C/c1ccco1,,-5.06%
COc1cccc(CN(C)CC(=O)Nc2sc3c(c2C#N)CCC3)c1,,-7.19%
Cc1ccccc1OCC(=O)NNC(=O)c1cc(S(=O)(=O)N(C)C)ccc1N1CCCC1,,-1.17%
CC(NC(=O)CN(C)S(=O)(=O)c1ccc(F)cc1)C1CC2CCC1C2 (configuration not stated),,-23.8%
COc1ccc(NC(=S)N2CCC(NC(=O)c3cccc(F)c3)CC2)cc1,,6.61%
Cc1ccc(S(=O)(=O)N(C)c2ccc(OCC(=O)OCC(=O)N(CC#N)c3ccccc3)cc2)cc1,,-18.1%
CN(c1cccc(NC(=O)Nc2ccc(Cl)cc2)c1)S(C)(=O)=O,,45.8%
Cc1ccccc1OCc1nnc(SCC(=O)N2c3ccccc3Sc3ccc(Cl)cc32)o1,10.4 µM (active),
CC(=O)c1c(C)[nH]c(C(=O)COC(=O)CCOc2ccc(C)cc2)c1C,,-21.9%
O=C(Cc1ccccc1)NNC(=O)C1CCN(c2ncccn2)CC1,,-13.8%
COc1cc(NC(=O)c2cccs2)ccc1NC(=O)c1ccccc1Cl,,-28.4%
CCN(CC)S(=O)(=O)c1ccc2[nH]cc(C(=O)NCCc3ccccc3)c(=O)c2c1,13.1 µM (active),
Cc1cc(C)c(S(=O)(=O)c2cc(F)ccc2C)c(=O)[nH]1,,23.4%
Cc1ccn2c(=O)c(NC(=O)c3cccc4ccccc34)c(C)nc2c1,,9.29%
CC(=O)c1ccc(N2CCN(CC(O)c3ccccc3)CC2)cc1 (configuration not stated),,16.4%
O=C(NCc1ccc(F)cc1)C1CCN(C(=O)Nc2ccc(F)cc2)CC1,,0.721%
COc1ccc(C(=O)/C=C/c2ccc(OC3CSC3)cc2)cc1,,-13%
Cc1nonc1NC(=O)c1ccccc1Br,,11.3%
COc1ccc(NC(=O)COc2ccc(C(=O)c3ccc(F)cc3)cc2)cc1S(N)(=O)=O,,-17.7%
CCOc1cc(NC(=O)Nc2ccccc2)c(OCC)cc1NC(=O)CC,,-1.2%
Cc1cc(C)n(S(=O)(=O)c2cccc([N+](=O)[O-])c2)n1,,0.663%
CC(C)Oc1ccc(C(=O)NCC(=O)Nc2ccc3c(c2)CCC3)cc1,,35%
O=[N+]([O-])c1cccc(/C([O-])=C(/C(=S)Nc2ccccc2F)[n+]2ccccc2)c1,,57.9%
Cc1cccc(CN2CCC(CNC(=O)Nc3ccc(F)c(Cl)c3)CC2)c1,10.4 µM (active),

SMILES,Potency,"activity change, negative = inhibition"
C=CCOc1ccc(C(=O)Nc2ccccc2C(=O)N2CCCC2)cc1,,-4.59%
O=C(COC(=O)c1ccc(F)cc1)Nc1nc2ccc([N+](=O)[O-])cc2s1,,-18.4%
Cc1c(C)n2c(SCC(=O)NC3CCCC3)nnc2[nH]c1=O,,-5.51%
COCCCn1c2nc3ccccc3nc2c2c(=O)n(Cc3ccc(Cl)cc3)c(C)nc21,,-3.86%
O=C(NCCS(=O)(=O)N1CCN(c2ccc(F)cc2)CC1)c1ccc2c(c1)OCO2,,-0.0064%
Cc1cccc2[nH]c(CN(C)C(=O)C3CCC(=O)N(CCc4ccccc4)C3)nc12 (configuration not stated),,-17.7%
O=C(c1ccc(Cl)s1)N(Cc1nnc(-c2ccccc2Cl)o1)C1CC1,,7.39%
CC(=O)N1CCN(CC(=O)Nc2ccc(C)c(F)c2)CC1,,-12.4% [at 0.00184 µM]
C=CCN1CN(S(=O)(=O)c2ccc(OC)cc2)c2nc3ccccc3nc21,,-20.2%
O=C(C1CC(=O)N(c2ccc(F)cc2)C1)N1CCN(c2ccccc2)CC1 (configuration not stated),,38.4%
CCCNC(=O)CSc1nc(Cc2ccccc2)nc2ccccc12,,-19.7%
COc1ccc(C(=O)C2CCCN(S(=O)(=O)c3cccc(C)c3)C2)c(C)c1 (configuration not stated),,5.74%
O=C(Nc1ccon1)c1sc2ccccc2c1Cl,,21.9%
CSCCC(NC(=O)c1ccc(Cl)cc1Cl)C(=O)NNC(=O)c1csc(N2CCOCC2)n1 (configuration not stated),,6.42%
COCCN(CCOC)C(=S)Nc1ccccc1Cl,,36.2%
COc1ccc(N2CCN(C(=O)c3ccc(N4CCCCS4(=O)=O)cc3)CC2)cc1,,-9.38%
Cc1ccc(CNS(=O)(=O)CCNC(=O)c2ccccc2)cc1,,1.42%
O=C(CCn1nnnc1CN1CCOCC1)N1CCC(c2ccccc2Cl)C1 (configuration not stated),,51.7%
Cc1ccc(N(C(=O)c2ccc(CN3CCOCC3)o2)C(C(=O)NCCC(C)C)c2cccs2)c(C)c1 (configuration not stated),10.4 µM (active),
COc1cccc(NC(=O)CN2CCN(CC(=O)Nc3ccccc3Cl)CC2)c1,,-21.8%
COc1ccc(CCN2C(=O)C(C)=C(C)C2=O)cc1OC,,11%
COc1ccc(CNC(=O)CN2C(=O)NC3(CCCc4sccc43)C2=O)cc1 (configuration not stated),,-0.331%
Cc1cccc(NC(=O)c2sc3nc4c(c(-c5ccco5)c3c2N)CCC4)c1,2.08 µM (active),
O=C(COc1cccc2ccccc12)Nc1cc(S(=O)(=O)N2CCOCC2)ccc1N1CCOCC1,11.7 µM (active),
O=C(CN1CCOCC1)Nc1cc(Cl)ccc1Cl,,12.8%
CCOC(=O)c1c(NC(=O)C2(C)Cc3ccccc3C(=O)O2)sc2c1CCCC2 (configuration not stated),,-19.7%

SMILES,Potency,"activity change, negative = inhibition"
Cc1cccc(-n2nc3c(c2NC(=O)c2cc4ccccc4o2)CS(=O)(=O)C3)c1,,-2.93%
COc1ccccc1CC(=O)Nc1ccc(S(=O)(=O)N2CCCC2)cc1,,-21.9%
CCn1nccc1C(=O)Nc1ccc(S(=O)(=O)NC23CC4CC(CC(C4)C2)C3)cc1,6.57 µM (active),
COc1ccc(S(=O)(=O)N2CCCC(C(=O)N3CCN(C)CC3)C2)cc1C (configuration not stated),,4.62%
COc1cccc(-n2cc3c(c2-c2ccccc2)c(=O)n(C)c(=O)n3C)c1,5.22 µM (active),
O=C(NC1CC1)C(Cc1ccccc1)NS(=O)(=O)c1ccccc1F (configuration not stated),,16.1%
Cc1cccc(N2CCN(C(C)C(=O)N3CCc4ccccc43)CC2)c1C (configuration not stated),,-2.14%
Cc1cc2c(c(=O)n1Cc1ccccc1)C1O[C@](CCCCN3C(=O)c4ccccc4C3=O)(Cc3ccccc31)O2,0.675 µM (active),
COc1ccc(S(=O)(=O)N2CCC(C(=O)N3CCOCC3)CC2)cc1OC,,4.87%
COc1cccc(CNC(=O)CCC2CCCN(C(=O)c3ccc(F)c(Cl)c3)C2)c1 (configuration not stated),,-19%
COc1ccc(S(=O)(=O)N2CCOCC2)cc1NC(=O)c1ccc(OCC(C)C)c(OC)c1,9.28 µM (active),
N#Cc1c(/N=C/N2CCCC2)oc(-c2ccccc2)c1-c1ccccc1,4.65 µM (active),
Cc1nc2sccn2c(=O)c1S(=O)(=O)NCCc1ccccc1,,-2.59%
C=CCSc1ccc(S(=O)(=O)N2CCN(C)CC2)cn1,,4.46%
Nc1nc(SCc2cccc(Br)c2)n[nH]1,,-0.207%
C/C(=N\NC(=O)C1(C)CC1(Br)Br)c1ccc(C)cc1C (configuration not stated),,9.57%
COc1cccc(N(C(=O)c2snc(C(N)=O)c2N)C(C(=O)NCC2CCCO2)c2c[nH]c3ccccc23)c1 (configuration not stated),9.28 µM (active),
COc1ccc(C(=O)NCC(=O)N/N=C/c2ccc([N+](=O)[O-])s2)cc1OC,,-25.4%
Cc1ccc(NC(=O)C(CC(=O)O)C2CCCO2)c(C)c1 (configuration not stated),,10%
c1cnc(N2CCN(c3ccc4ccccc4n3)CC2)nc1,,161%
CC(C)(C)c1ccc(/C=C2\Oc3c(ccc(O)c3CN3CCN(CCO)CC3)C2=O)cc1,10.4 µM (active),
O=C(c1ccc(OC2CCN(Cc3ccccn3)CC2)cc1)N1CCCCCC1,,-17.7%
COCCNC(=S)N(Cc1cccnc1)Cc1ccc(OC)c(OC)c1,,-3.14%
Nc1nc(SCC(=O)Nc2cc(C(F)(F)F)ccc2Cl)[nH]c(=O)c1NC(=O)c1ccco1,,42%
O=C(COC(=O)c1ccccc1F)Nc1cc(S(=O)(=O)N2CCOCC2)ccc1N1CCCC1,,-14.6%
Cc1ccc(NC(=O)CN(C)C(=O)c2ccc(Br)o2)cc1,,4.06%

SMILES,Potency,"activity change, negative = inhibition"
CCOC(=O)C1=C(c2ccccc2)NC(=S)NC1c1ccc(Cl)cc1 (configuration not stated),,-22.2%
O=S(=O)(c1cccs1)N1CCN(Cc2ccccc2)CC1,,9.26%
O=C(O)CSc1ccc(S(=O)(=O)N2CCCC2)cn1,,5%
O=S(=O)(O)Oc1c[nH]c2ccccc12,7.38 µM (active),
COC(=O)C1(C)NC(c2ccc(F)cc2)C2C(=O)N(c3ccccc3)C(=O)C21 (configuration not stated),,-30.6%
O=C(COC(=O)CNC(=O)C1CCCCC1)NCc1ccccc1,,23.9%
Cc1cc(C)c2[nH]c(=O)c(CN(Cc3ccccc3)C(=S)NCCCN(C)C)cc2c1,13.1 µM (active),
COCCCn1c(SCC(=O)Nc2ccccc2)nnc1-c1ccncc1,,-1.61%
COC(=O)c1ccc(Nc2ncnc3sccc23)cc1,,19.8%
CCCCc1ccc(NC(=S)NCCCN2CCOCC2)cc1,,-23.5%
COC(=O)c1cc(S(=O)(=O)NCC2CCN(Cc3ccc(Cl)cc3)CC2)cn1C,,-25.3%
O=S(=O)(O)c1nc2ccccc2n1Cc1ccc(Cl)cc1Cl,,11.4%
CS/C(=C\C(=O)c1ccco1)Nc1ccccc1Cl,8.28 µM (active),
CCc1sc(C(=O)N2CCN(CC(=O)Nc3cccc(F)c3)CC2)cc1C,,4.46%
O=C1c2ccccc2C(=O)N1c1cccc2ccccc12,,-4.37%
COc1ccc(N(CC(=O)N2CCOCC2)S(=O)(=O)c2ccccc2)cc1Cl,,-1.91%
COc1ccc(CNC(=O)[C@H](Cc2c[nH]c3ccccc23)NC(C)=O)cc1OC,,6%
COc1ccc(N2CCN(C(=O)c3cccs3)CC2)cc1,,-15.9%
CCCN(C(=O)c1nc2nccc(C)n2n1)c1c(N)n(Cc2ccccc2)c(=O)[nH]c1=O,,-14%
CC1CCCN(CC(=O)Nc2cc(Cl)ccc2Oc2ccccc2)C1 (configuration not stated),14.7 µM (active),
COC(=O)c1ccc(COc2ccc(C#N)cc2)o1,,7.42%
O=C(CN1C(=O)S/C(=C\c2ccccc2F)C1=O)NCCCn1ccnc1,,-4.46%
O=C(CCc1ccccc1)NCc1cccnc1,,1.54%
COc1ccc(S(=O)(=O)N2CCN(C(=O)N(C)C)C2C)cc1 (configuration not stated),,3.85%
